Screening results (PubChem BioAssay)
In the library only some 5.3% were active in any assay of this set; here they are far more common.
Tau fluor cs – Counterscreen qHTS for Inhibitors of Tau Fibril Formation, Fluorescence Polarization; Potency, µM (titrated, usually from 57.7 µM), for the others: top-dose activity change, negative = decrease; 280,000 compounds, 0.93% hits; tau K18 P301L Alexa594 fluorescence, heparin fibrillization; note: potency is the fitted concentration of half-maximal effect; % is set by controls: 0 for no effect and ±100 for the full control effect; nearly all actives have a fitted effect of over 55% in size
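Human K18 P301L tau (15 uM unlabeled plus 0.24 uM Alexa 594-labeled, final) in 100 mM sodium acetate pH 7 was mixed with compound and 20 uM heparin and incubated 6 hr at 37 C.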
KDM4E inh – qHTS Assay for Inhibitors of Human Jumonji Domain Containing 2E (JMJD2E); Lysine-specific demethylase 4E (Homo sapiens), B2RXH2; JMJD2E catalytic domain, FDH-coupled NADH fluorescence (FDH is formaldehyde dehydrogenase); Potency, µM (top dose mostly 57.1 µM), without a hit: at the highest dose activity change, negative = inhibition, most hits filed as inhibitors; 230,000 compounds, 1.6% hits; AID 2147, 2009; active = well fitted inhibition curve with a large enough effect, not every such curve was filed as active; inconclusive = small, poorly fitted or top-dose-only effect, or another doubt; inactive = no such curve, though single readings can be large or run the other way;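 note: potency is the fitted concentration of half-maximal effect; 0% = wells with enzyme and -100% = buffer wells without enzyme; nearly all actives have a fitted effect of over 50% in size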
Target sequence (B2RXH2 1-337 limits assumed): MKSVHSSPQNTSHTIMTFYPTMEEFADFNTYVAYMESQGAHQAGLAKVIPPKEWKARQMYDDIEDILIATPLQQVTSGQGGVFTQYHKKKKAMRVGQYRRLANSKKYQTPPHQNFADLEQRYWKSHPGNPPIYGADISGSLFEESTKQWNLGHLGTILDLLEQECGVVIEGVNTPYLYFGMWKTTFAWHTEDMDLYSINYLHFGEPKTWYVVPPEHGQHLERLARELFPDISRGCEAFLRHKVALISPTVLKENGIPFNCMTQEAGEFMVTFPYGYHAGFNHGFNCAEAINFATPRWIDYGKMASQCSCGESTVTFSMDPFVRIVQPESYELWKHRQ
Coupling enz – qHTS Assay for Inhibitors of Fructose-1,6-bisphosphate Aldolase from Giardia Lamblia: Coupling assay counterscreen; coupling enzyme system counterscreen, AmpLite Red fluorescence; activity change, negative = inhibition, % at 58.2 µM, hits read low; 290,000 compounds, 0.67% hits; in the data active = activity change below about -30%; note: % is set by controls: 0 for no effect and ±100 for the full control effect
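Fluorescence at 525 nm excitation and 598 nm emission measured inhibition of the coupled detection system without aldolase. Compounds (at 57.5 uM final) were preincubated 10 min at room temperature with coupling enzyme reagent before a 20 min substrate/AmpLite Red step.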
Tau fibril FP – qHTS for Inhibitors of Tau Fibril Formation, Fluorescence Polarization | K18 P301L tau heparin fibrillization, Alexa594 FP, 6 h | Potency, µM (highest dose often 57.7 µM), inactives show top-dose activity, negative = inhibition, usual class: inhibitors | 280,000 compounds, 0.39% hits; note: potency is the fitted concentration of half-maximal effect; % is set by controls: 0 for no effect and ±100 for the full control effect; nearly all actives have a fitted effect of over 55% in size
Target sequence (P10636 561-689 P618L limits assumed): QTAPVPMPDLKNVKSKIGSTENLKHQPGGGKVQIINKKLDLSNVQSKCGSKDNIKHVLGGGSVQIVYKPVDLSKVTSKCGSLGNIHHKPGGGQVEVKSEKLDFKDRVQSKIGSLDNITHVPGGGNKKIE
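Human tau K18 […] P301L fragment, 15 uM unlabeled plus 0.24 uM Alexa 594-labeled tau (final), with compound and 20 uM heparin in 100 mM sodium acetate pH 7; 6 hr at 37 C, then Alexa 594 FP read.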
Tau ThT inhib – qHTS for Inhibitors of Tau Fibril Formation, Thioflavin T Binding | Microtubule-associated protein tau (Homo sapiens), P10636 | recombinant tau K18 P301L, heparin-induced fibrillization, ThT fluorescence | Potency, µM (doses to about 57.4 µM), inactives show at the top dose activity, negative = inhibition, most hits filed as inhibitors | 270,000 compounds, 2.1% hits; note: potency is the fitted concentration of half-maximal effect; % is set by controls: 0 for no effect and ±100 for the full control effect; nearly all actives have a fitted effect of over 55% in size
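In this qHTS, human K18 P301L tau is incubated with compound and heparin for 6 hr at 37 C, and Thioflavin T fluorescence then reports fibril load.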
Sfp PPTase inh – qHTS Assay for Inhibitors of Bacillus subtilis Sfp phosphopantetheinyl transferase (PPTase); 310,000 compounds, 3.5% hits; AID 1490, 2009; Potency, µM, for the others: largest response in the series, negative = inhibition, actives largely listed as inhibitors; Biochemical Sfp PPTase activity, qHTS;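 note: the enzyme is Sfp with the accession as filed and its product quenches rhodamine fluorescence; potency is the fitted concentration of half-maximal effect; 0% = enzyme reaction without inhibitor and -100% = no enzyme wells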
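Sfp 15 nM + cpd, 15 min RT; start w/ rhodamine-CoA 5 uM, BHQ-2-YbbR 12.5 uM (final); 50 mM Hepes pH 7.6, 10 mM MgCl2, 0.01% NP-40, 0.01% BSA; read 525/598 nm at 0 and 30 min.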
Tau TEM fibril – Transmission Electron Microscopy Assay for Inhibitors of Tau Fibrillization; shares compounds with Tau ThT inhib; recombinant tau K18 P301L fibrillization, TEM grading; hits give high values; fibril grade (0 = clumped fibrils, 4 = only tiny pieces) (no concentration beside the values); 45 compounds, 70% hits; AID 1719, 2009;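 active = compounds whose electron micrographs showed tau fibrils broken into shorter filaments or fragments, graded high on fibril breakup; inconclusive = micrographs gave an unclear fibril picture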
tau sediment – Sedimentation Assay for Inhibitors of Tau Fibrillization; shares compounds with Tau ThT inhib; inhibition, % at 100 µM; recombinant tau K18 P301L (four-repeat tau fragment), sedimentation SDS-PAGE densitometry; 110 compounds, 50% hits; in the data active = inhibition above about 40%; inconclusive = no clear call, values can overlap the other calls; inactive = below about 18%
Active calls of the source: *; ? = inconclusive; nt = no result given; ! = repeats disagree; [ ] = dose if it differs, or a comment. Unless noted, calls come from the whole dose curve; as a rule, active = well fitted curve in the direction sought with a large enough effect; inconclusive = small, poorly fitted or top-dose-only effect, or another doubt; inactive = no such curve, though single readings can be large; an effect the other way counts as inactive or inconclusive.

SMILES | Tau fluor cs | KDM4E inh | Coupling enz | Tau fibril FP | Tau ThT inhib | Sfp PPTase inh | tau sediment | others
CCOc1cc(C2NC(=O)c3c(sc4c3CCN(C)C4)N2)ccc1OC(=O)c1ccc(F)cc1 (stereo unspecified) | -13% | nt | nt | 2% | ? | nt | nt
CCSc1nnc([C@H](Cc2ccccc2)NC(=O)OC(C)(C)C)o1 | -7% | -1% | 0 | 10% | -13% | 16% | nt
COc1ccc(NC(=O)CSc2nc(-c3ccc(OC)cc3)cc(=O)[nH]2)cc1 | 7% | nt | nt | -12% | 7% | nt | nt
COC(=O)c1c(NC(=O)CCCOc2cccc(C)c2)sc2c1C(C(=O)OC)CC2 (stereo unspecified) | -28% | nt | nt | ? | 3.2µM* | nt | 56* | Tau TEM fibril=2*
Nc1nn(-c2ccccc2)c(=O)c2c(N)scc12 | nt | nt | nt | nt | nt | nt | 86*
COC(=O)CSc1nc2ccc(NC(=O)CSc3nnnn3Cc3ccccc3)cc2s1 | ? | -2% | 2 | ? | ? | -6% | 18
Nc1scc2c(CO)nn(-c3ccccc3)c(=O)c12 | nt | nt | nt | nt | nt | nt | 81*
CN1/C(=C\C=C2/C(=O)Oc3ccccc3C2=O)C(C)(C)c2ccccc21 | ? | 1% | 2 | 13% | ? | 18% | nt
Nc1cc(-c2ccccc2)c[nH]c1=O | nt | nt | nt | nt | nt | nt | 65* | Tau TEM fibril=?
CSCC[C@H](NC(=O)CN)C(=O)N[C@@H](CC(=O)O)C(=O)N[C@@H](CO)C(=O)N[C@@H](CC(C)C)C(=O)N[C@@H](C)C(=O)N[C@@H](Cc1ccccc1)C(=O)N[C@@H](CO)C(=O)NCC(=O)NCC(=O)N[C@@H](CC(C)C)C(N)=O | nt | nt | 1 | nt | nt | 11% | nt
COCCNc1oc(-c2ccc(COc3ccc(OC)cc3)o2)nc1C#N | ? | nt | nt | 8% | -8% | nt | nt
Nc1c(-c2ccncc2)cc[nH]c1=O | nt | nt | nt | nt | nt | nt | 55* | Tau TEM fibril=0
CCOC(=O)c1nn(-c2ccccc2)c(=O)c2c(NC(C)=O)scc12 | -7% | 11% | -6 | -4% | 2% | 16% | 11
Oc1ccc(Br)cc1CNc1cccc2cccnc12 | nt | nt | -19 | nt | nt | -1% | nt
CCc1ccc(S(=O)(=O)Nc2cc(SCC(=O)O)c(O)c3ccccc23)cc1 | ? | ? | -42* | 8.9µM* | 3.2µM* | 4µM* | 77* | Tau TEM fibril=4*
Cc1cccc(-n2[nH]c3c4c(ccc3c2=O)C(=O)c2ccccc2C4=O)c1 | ? | -1% | 3 | 10% | ? | 10% | nt
COC(=O)CC1[C@@]2(C)C[C@]34OC5(C)OC6(C7CC(=O)OC(c8ccoc8)[C@]7(C)CCC6(O5)[C@]13C)C(OC(C)=O)[C@]4(OC(C)=O)C2OC(C)=O (stereo partly specified) | -4% | 1% | 5 | -5% | -4% | 11% | nt
Cc1ccc(S(=O)(=O)N(C)c2nc3ccccc3[nH]c2=S)cc1 | -24% | -10% | 3 | ? | 1.1µM* | ? | ? | Tau TEM fibril=0
O=S(=O)(c1ccc(NC(=S)N/N=C/c2ccc(N3CCOCC3)cc2)cc1)N1CCOCC1 | ? | ? | 0 | 14% | ? | -2% | 11
Cc1cc2c(NC(=O)Nc3ccccc3)cccc2nn1 | -25% | ? | -42* | ? | ? | 45µM* | ? | Tau TEM fibril=?
CN(C)c1ccc(-c2cc[nH]c(=O)c2N)cc1 | nt | nt | nt | nt | nt | nt | 68* | Tau TEM fibril=3*
